{
  "source": "ChEMBL document CHEMBL3988442",
  "about": "“University of Dundee, Small-Polar-MMV Screening Library” (2021)",
  "note": "Out of some 48,000 compounds screened, about 13,000 (27%) showed an effect of 50% or more. The list shows a part of the results.",
  "data": [
    {"test_system": "Wolbachia pipientis", "assay": "Anti-Wolbachia Cell-Based Screen", "assay_type": "functional", "parameters": "scale not given: in the data most compounds retested in dose-response had high values", "conditions": "5 µM", "units": {"Percent Effect": "%"}, "values": [
      {"smiles": "COCCc1noc(C2CCN(S(=O)(=O)c3cccs3)CC2)n1", "Percent Effect": -5.417},
      {"smiles": "COC1CCN(S(=O)(=O)N2CCCC2c2ccco2)CC1", "note": "(centres undefined)", "Percent Effect": -19.32},
      {"smiles": "CC(=O)NCC(=O)N1CCOC2(CCCN(c3ccc(C)nn3)C2)C1", "note": "(centres undefined)", "Percent Effect": 107.9},
      {"smiles": "CC(C)n1nc(CN(C)C)c2c1CN(C(=O)CC1CC1)CC2.O=C(O)C(F)(F)F", "Percent Effect": -12.31},
      {"smiles": "Cc1nccn1-c1ccc(CNS(=O)(=O)N2CCCC(C)C2)cn1", "note": "(centres undefined)", "Percent Effect": -3.486},
      {"smiles": "Cc1ccc(S(=O)(=O)NC[C@H]2OC[C@@H](NCc3cccnc3)[C@@H]2O)cc1", "Percent Effect": -9.264},
      {"smiles": "COC(=O)CCc1c(C)nn(-c2nc(C)cc(=O)[nH]2)c1C", "Percent Effect": 2.472},
      {"smiles": "CCOc1ccc(CNC2CCCN(c3cccnn3)C2)cc1OC", "note": "(centres undefined)", "Percent Effect": -5.556},
      {"smiles": "O=C(O)C1(Cc2cccc(-c3ccc(F)c(F)c3)c2)CCOCC1", "Percent Effect": -9.122},
      {"smiles": "O=C(O)c1coc(COc2cccc3cnccc23)n1", "Percent Effect": -2.104},
      {"smiles": "COc1ccccc1-c1cc(C(=O)Nc2nc[nH]n2)[nH]n1", "Percent Effect": 103.1},
      {"smiles": "CC(=O)c1cccc(OCCCC(=O)NCC2CCCN2C)c1", "note": "(centres undefined)", "Percent Effect": -10.21},
      {"smiles": "CN1CCC(N2C[C@H](O)C[C@H]2c2nc(Cc3ccccc3)no2)CC1", "Percent Effect": -1.075},
      {"smiles": "Cc1cc(C(=O)N2CCC3(CCCN(CC4CC4)C3=O)C2)c(C)n1C", "note": "(centres undefined)", "Percent Effect": -3.042},
      {"smiles": "Cc1ccc(CN2CCC[C@]3(C(=O)O)CN(CC4CC4)C[C@@H]3C2)s1.O=C(O)C(F)(F)F.O=C(O)C(F)(F)F", "Percent Effect": 98.43},
      {"smiles": "CCOCC(C)(C)NC(=O)Nc1cc(F)ccc1OC", "Percent Effect": -3.533},
      {"smiles": "CCn1nc2c(cc1=O)CN(Cc1ccc(-n3cccn3)cc1)CC2", "Percent Effect": 7.019},
      {"smiles": "CCOc1cccc(CNc2cncc(-n3cccn3)n2)c1", "Percent Effect": 10.28},
      {"smiles": "Cc1cnc(C(=O)N2CCC3(CC2)CC(c2ccccc2)C(=O)N3)cn1", "note": "(centres undefined)", "Percent Effect": -6.858},
      {"smiles": "CC(C)CN1CCCC2(CCN(C(=O)c3cnccn3)C2)C1", "note": "(centres undefined)", "Percent Effect": -16.61},
      {"smiles": "NC(=O)c1ccc(C(=O)N2CCCCC2C2OCCO2)cc1", "note": "(centres undefined)", "Percent Effect": -10.24},
      {"smiles": "CCCn1nccc1-c1cnc(CC2CCN(C(C)=O)C2)cn1", "note": "(centres undefined)", "Percent Effect": 102.9},
      {"smiles": "CN(C)C(=O)CCc1cncc(C2CCCN2Cc2ccccn2)n1", "note": "(centres undefined)", "Percent Effect": 97.92},
      {"smiles": "Cc1ccc(N2CCCC(NCc3ccccn3)C2)nn1", "note": "(centres undefined)", "Percent Effect": 95.9},
      {"smiles": "CC(C)[C@@H]1CN(Cc2cnc3c(S(C)(=O)=O)cnn3c2)C[C@H]1N(C)C", "Percent Effect": -1.352},
      {"smiles": "O=C(N1CCCCC1)N1CCN(c2ccc(Cl)nn2)C(=O)C1", "Percent Effect": 123},
      {"smiles": "CCCC(=O)N(CCCN1CCOCC1)c1nc2c(F)cccc2s1.Cl", "Percent Effect": 33.03},
      {"smiles": "Nc1nc2c(c(N3CCC(CN4CCCC4=O)CC3)n1)CCNCC2", "Percent Effect": -8.42},
      {"smiles": "Cn1cc(CN2CCCN(C(=O)c3cc(Cl)cn3C)CC2)cn1", "Percent Effect": -17.2},
      {"smiles": "O=C(NCc1cccnc1)C1CN(c2cnc3ccccc3n2)CCN1", "note": "(centres undefined)", "Percent Effect": -3.228},
      {"smiles": "NC(=O)CN1CCC2(CC1)CC(=O)c1ccc3ccccc3c1O2", "Percent Effect": 103.8},
      {"smiles": "Cc1cc(C)c2c(N3CCC(O)(Cn4ccnc4)CC3)ncnc2n1", "Percent Effect": 6.34},
      {"smiles": "Cc1ccc(N2N=C(C(=O)NCC3CC3)S(=O)(=O)c3cccnc32)cc1", "Percent Effect": 113.2},
      {"smiles": "Cc1cc(C)n(C2CCCN(C(=O)c3c(C)c(C)n[nH]c3=O)C2)n1", "note": "(centres undefined)", "Percent Effect": -2.25},
      {"smiles": "O=C(O)c1ccccc1-c1ccc(CN2CCOCC2)cn1", "Percent Effect": 106.2},
      {"smiles": "CNC(=O)CN(C)c1nc(-c2ccc(C(N)=O)cc2)nc2c1CCNC2", "Percent Effect": 117.3},
      {"smiles": "CC(C)N1[C@@H](C(=O)NCC2CC2)C[C@@H]2CN(Cc3ccco3)C[C@@H]21", "Percent Effect": 96.03},
      {"smiles": "COCc1nc(C)cc(Nc2ccc3c(c2)CC(=O)N3)n1", "Percent Effect": -4.999},
      {"smiles": "OCC1CCCN(Cc2c(C3CCCC3)[nH]c3ncccc23)C1", "note": "(centres undefined)", "Percent Effect": 82.97},
      {"smiles": "CCNC(=O)[C@@H]1C[C@H](N)CN1Cc1ccc(-c2cc[nH]n2)o1", "Percent Effect": 2.507},
      {"smiles": "O=C(O)C(F)(F)F.O=C(O)C(F)(F)F.c1cncc(OCc2nnn3c2CN(Cc2ccsc2)CCC3)c1", "Percent Effect": -20.94},
      {"smiles": "COCCCC1(CO)CCCN(Cc2cccc(C#N)c2)C1", "note": "(centres undefined)", "Percent Effect": 1.897},
      {"smiles": "OCCN1CCC(CNCCOCC(F)(F)F)CC1", "Percent Effect": 0.8425},
      {"smiles": "CCC1CN(Cc2ccccc2)CCN1Cc1nnc(C2CCC2)o1", "note": "(centres undefined)", "Percent Effect": 7.114},
      {"smiles": "NC(=O)C1CCN(CCc2ccc(NCc3cscn3)cc2)CC1", "Percent Effect": 0.9786},
      {"smiles": "Cc1oncc1C(=O)N1CCCc2c(C#N)nn(C)c2C1", "Percent Effect": 10.9},
      {"smiles": "CC(C)S(=O)(=O)NC(=O)CC(c1ccccc1)C(F)(F)F", "note": "(centres undefined)", "Percent Effect": 0.6807},
      {"smiles": "O=c1n(CC2CC2)nc(C2CCNCC2)n1Cc1ccccc1", "Percent Effect": 0.2019},
      {"smiles": "CC(C)c1nc2c(n1C)CCN(CCc1ccccn1)C2", "Percent Effect": 5.197},
      {"smiles": "CCc1nc(C2CCCN2C(=O)CCc2c(C)noc2Cl)no1", "note": "(centres undefined)", "Percent Effect": 102.7},
      {"smiles": "CCc1cc(NCc2ccc(-n3cncn3)c(C)c2)n(C)n1", "Percent Effect": -10.44},
      {"smiles": "Cc1cccc(C(=O)NCCNS(=O)(=O)c2cccs2)c1C", "Percent Effect": -10.16},
      {"smiles": "O=C(Nc1ccc(N2CCOCC2)nc1)N1CCc2sccc2C1", "Percent Effect": -5.037},
      {"smiles": "O=C1N(CCCc2ccccc2)CCCC1(O)CN1CCC(CO)CC1", "note": "(centres undefined)", "Percent Effect": -7.352},
      {"smiles": "O=C(NCc1cnn2cccnc12)C1CC(=O)N(Cc2cccnc2)C1", "note": "(centres undefined)", "Percent Effect": -5.518},
      {"smiles": "CC(C)C(C)(C#N)NC(=O)Cn1nnc(-c2cc3ccccc3o2)n1", "note": "(centres undefined)", "Percent Effect": -0.9006},
      {"smiles": "c1cc(-c2c[nH]c([C@@H]3COCCN3C3CCOCC3)n2)ccn1", "Percent Effect": -2.86},
      {"smiles": "CC(=O)NC1CCCN(C(=O)NCCOc2ccc3c(c2)OCO3)C1", "note": "(centres undefined)", "Percent Effect": 106.3},
      {"smiles": "Cc1noc(C2CCCN(C(=O)c3cccc(Cl)c3)C2)n1", "note": "(centres undefined)", "Percent Effect": -10.95},
      {"smiles": "CC1(C)COCCN1C(=O)Cc1csc(Cc2ccccn2)n1", "Percent Effect": -7.387},
      {"smiles": "CCCNC(=O)CSc1nnc2[nH]c(=O)cc(CC)n12", "Percent Effect": -17.32},
      {"smiles": "CCc1nc2ccccc2c(=O)n1CC1(O)CCNCC1.Cl", "Percent Effect": 113.9},
      {"smiles": "COCCn1nc(C(=O)N(C)Cc2cccnc2)ccc1=O", "Percent Effect": 131.6},
      {"smiles": "NS(=O)(=O)Cc1ccc(CNC(=O)NCC2CCOC2)cc1", "note": "(centres undefined)", "Percent Effect": -4.862},
      {"smiles": "Cc1occc1C(=O)N1CCC2(CCN(Cc3nccs3)C2)CC1.O=C(O)C(F)(F)F", "Percent Effect": -10.35},
      {"smiles": "CCS(=O)(=O)N1CCCC2(CCCN2Cc2cccc(Cl)c2)C1.O=C(O)C(F)(F)F", "note": "(centres undefined)", "Percent Effect": -14.69},
      {"smiles": "O=C(N[C@@H]1CN(Cc2ccsc2)[C@@H]2CCCO[C@@H]21)C1CC1", "Percent Effect": -8.929},
      {"smiles": "O=S1(=O)CCC(n2nc(Cc3cccs3)nc2-c2cnccn2)C1", "note": "(centres undefined)", "Percent Effect": -137.3},
      {"smiles": "Cc1n[nH]c(SCC(=O)N[C@@H](C)C(N)=O)n1", "Percent Effect": -9.569}
    ]}
  ]
}
